This is a sample that favours compounds with a hit; in the whole collection about 12% have one here.
FMDV antiviral: blocks foot and mouth disease virus; AID 1159524; 410,000 tested, 1.2% active; FMDV antiviral cell-based qHTS; Potency, µM (doses to about 57.9 µM), for the others: at the top dose activity change, negative = inhibition, hits mostly inhibitors; calls by dose curve; tested in HEK293T cells; further: read-out not given here; potency means the concentration at half of the fitted maximal effect; on the % scale 0 is the no-effect control and ±100 the full control effect; nearly all actives have a fitted effect of over 45% in size
Sm TGR block: inhibitors of Schistosoma mansoni thioredoxin glutathione reductase | Q962Y6 | purified TGR, DTNB reduction, TNB absorbance 405 nm | Potency, µM (top dose mostly 114 µM), for inactives: top-dose activity change, negative = inhibition, actives largely listed as inhibitors | 360,000 tested, 3% active | AID 485364; active means well fitted inhibition curve with a large enough effect; inconclusive means small, poorly fitted or top-dose-only effect; inactive means no such curve, though single readings can be large or run the other way; further: potency means the concentration at half of the fitted maximal effect; on the % scale 0 is the no-effect control and ±100 the full control effect; nearly all actives have a fitted effect of over 60% in size
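TGR 20 nM + NADPH 100 uM (dispensed conc.), cpd preinc 15 min RT; start with NADPH (500 uM addition) then DTNB (15 mM addition). Kinetic TNB absorbance, 405 nm filter. Four-parameter Hill fit across titration.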
Cycloheximide cs: counter-screen hit for Shiga toxin inhibitors, cycloheximide; max response, %; 300,000 tested, 12% active; cell reporter, cycloheximide protein synthesis inhibition counterscreen; in the data active means max response mostly above about 13%, no sharp cut-off; inactive means mostly below about 14%; further: read at 38.3 µM for the half of the compounds with a filed dose; 0% is about no effect
Shiga inhibitor: Shiga toxin inhibition; Vero cells, Shiga toxin protein synthesis inhibition reporter; inhibition, % at 38.7 µM; AID 2315; 290,000 tested, 9.2% active; in the data active means inhibition mostly above about 28%, no sharp cut-off; inactive means mostly below about 43%; further: 0% is about no effect
* hit, by the source's call; u = inconclusive; x = not tested or not shown.

SMILES	FMDV antiviral	Sm TGR block	Cycloheximide cs	Shiga inhibitor
Cc1ccccc1NS(=O)(=O)c1ccc2[nH]cc(C(=O)NC3CCCCC3)c(=O)c2c1	-8%	4%	x	x
COc1ccccc1CNc1ncnc2c1cnn2-c1ccccc1	0%	-11%	31*	43*
COc1ccc(-c2c[n+]3c4n2CCCCC4=C(c2ccccc2)C3)cc1	22µM*	-1%	-3	-5
COc1ccc(/C=N/NC(=O)c2cccc(Br)c2)cc1CN1CCOCC1	26%	2%	19*	18
COc1ccc(-n2c(C)cc(/C=C3\C(=O)NN(c4ccccc4)C3=O)c2C)cc1	47%	7%	39*	50*
c1cc(OCCCN2CCCCC2)ccc1CN1CCCCC1	-14%	0%	-3	-1
COc1ccc(C)cc1NC(=O)c1cc(S(=O)(=O)NC2CCCCCC2)ccc1F	46%	2%	x	x
C/C=C1/NN(CCCN2CCN(c3cccc(Cl)c3)CC2)C(=O)N1CCOc1ccccc1	x	x	13	-10
Cn1cc(Cl)c(C(=O)NNC(=S)NC2CCCCC2)n1	8%	1%	23*	54*
Cc1cc(O)cc(=O)n1Cc1ccco1	-10%	0%	-2	-18
CCOc1ccc2c(c1)C(c1ccccc1)=NNC(c1ccccc1)=N2	13%	-15%	45*	57*
CCc1nn(CC(=O)NC(C)CC)c(=O)c2cc3occc3n12 (stereo not given)	-8%	5%	x	x
CC(c1ccccc1)N1CCn2c(nc3cc(NC(=O)c4cccs4)ccc32)C1 (stereo not given)	x	u	21*	26
Cc1ccn2c(-c3csc(NCc4ccco4)n3)c(C)nc2c1	u	4%	2	55
CCOc1ccc(N2CC(NC(=O)C3CCCCC3)CC2=O)cc1 (stereo not given)	-5%	2%	x	x
COc1ccccc1C(=O)N1CCCC(c2nc(SCCN3CCOCC3)ncc2C)C1 (stereo not given)	-2%	x	x	x
CC(=O)Nc1ccc(/C=N/Nc2nncc3ccccc23)cc1	10%	-12%	50*	83*
O=C1c2ccccc2CN2C(=O)c3ccccc3CN12	-6%	1%	-1	-4
O=C(CC1SCCNC1=O)Nc1cccc(Cl)c1 (stereo not given)	65%	-18%	17*	39*
COC(=O)c1sc(NC(=O)COc2ccccc2C)nc1C	66%	7%	21*	56
Cc1ccc(NC(=O)NCC2CC2(Cl)Cl)cc1 (stereo not given)	45%	0%	31*	125*
Oc1ccc2c3c1O[C@H]1c4[nH]c5c(c4C[C@@]4(O)[C@@H](C2)N(CC2CC2)CC[C@]314)C[C@]1(O)[C@H]2Cc3ccc(O)c4c3[C@@]1(CCN2CC1CC1)[C@@H]5O4	-19%	x	x	x
CC1CCCN(c2ccc([N+](=O)[O-])s2)C1 (stereo not given)	14%	-1%	16*	12
COc1ccccc1-c1ccnc(-n2ncc(C(=O)N[C@H]3CCCCNC3=O)c2C2CC2)n1	40%	x	x	x
COCCn1c(SCC(=O)Nc2ccc(C(F)(F)F)cc2)nc2c([nH]c3ccccc32)c1=O	-6%	-1%	x	x
SMILES	FMDV antiviral	Sm TGR block	Cycloheximide cs	Shiga inhibitor
CCOc1ccc(-c2nc(CSc3nncs3)cs2)cc1OC	-5%	0%	19*	53
CCCCOc1cccc(C2c3c(-c4cc(C)ccc4O)n[nH]c3C(=O)N2CCOC)c1 (stereo not given)	-23%	8%	x	x
COc1cc(/C=C/[N+](=O)[O-])ccc1OCc1cccc(C(=O)O)c1	10µM*	x	83*	131*
Cc1ccc(S(=O)(=O)C(CNS(=O)(=O)c2ccc(F)c(C)c2)c2cccs2)cc1 (stereo not given)	44%	0.63µM*	x	x
COc1ccc(C(=O)N2CCN(C(=O)COc3ccccc3)CC2)cc1OC	-14%	-3%	x	x
S=C(N/N=C/c1ccccc1Cl)Nc1ccccc1	9%	10%	54*	122*
CCn1c(CNc2nc(-c3ccccc3)cs2)nnc1SCC(=O)NCc1ccco1	4%	u	-1	18
Cc1cccc(CC(=O)NC2CC(=O)N(c3ccccc3)C2)c1 (stereo not given)	-14%	-3%	x	x
COc1cccc(CNc2nc3cc(-c4cnn(Cc5ccccc5)c4)sc3c(=O)n2C)c1	14µM*	x	x	x
COc1ccc2c(c1)cc1c(=O)n(CC(=O)NCCc3ccccc3)nc(C)n12	-27%	-1%	x	x
COc1ccc(-c2nc3ccccc3o2)cc1NC(=O)COc1ccc(C(C)(C)C)cc1	4%	8%	13	31
CC(=O)N(c1ccccc1)C1CCCC1	-10%	0%	-2	0
c1ccc(-n2cnc3cc(NCc4ccncc4)ccc32)cc1	-8%	2%	27*	91*
CC(Sc1nnc(N)s1)C(=O)NNC(=O)c1cccc(Cl)c1 (stereo not given)	14%	x	x	x
COc1ccccc1N1CSC2=C(C#N)C(c3ccc(SC)cc3)CC(=O)N2C1 (stereo not given)	-6%	u	-3	-9

Screening data: PubChem, National Center for Advancing Translational Sciences (NCATS)
